DRD3 agonist = activates the human D3 dopamine receptor | P35462 | D3R DiscoveRx beta-arrestin cells, luminescence, 90 min | max activation, % | 410,000 compounds, 0.58% hits | AID 652048; in the data active = max activation above about 30%; note: 0% is about no effect
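Agonist mode: compounds and dopamine controls were applied to plated cells for 90 min at 37 degrees C after an overnight attachment at 1500 cells/well. Luminescent read-out followed 30 - 60 minutes at room temperature with DiscoveRx detection reagent.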
IDH1 R132H inh = human IDH1 R132H inhibition; Potency, µM (titrated, usually from 76.6 µM), inactives show top-dose activity change, negative = inhibition, most hits filed as inhibitors; O75874; 390,000 compounds, 0.093% hits; IDH1-R132H enzyme, NADPH consumption, diaphorase/resazurin fluorescence; AID 602179; note: potency is the fitted concentration of half-maximal effect; % is set by controls: 0 for no effect and ±100 for the full control effect; nearly all actives have a fitted effect of over 65% in size
Target sequence (O75874 whole entry R132H, stated change not applied): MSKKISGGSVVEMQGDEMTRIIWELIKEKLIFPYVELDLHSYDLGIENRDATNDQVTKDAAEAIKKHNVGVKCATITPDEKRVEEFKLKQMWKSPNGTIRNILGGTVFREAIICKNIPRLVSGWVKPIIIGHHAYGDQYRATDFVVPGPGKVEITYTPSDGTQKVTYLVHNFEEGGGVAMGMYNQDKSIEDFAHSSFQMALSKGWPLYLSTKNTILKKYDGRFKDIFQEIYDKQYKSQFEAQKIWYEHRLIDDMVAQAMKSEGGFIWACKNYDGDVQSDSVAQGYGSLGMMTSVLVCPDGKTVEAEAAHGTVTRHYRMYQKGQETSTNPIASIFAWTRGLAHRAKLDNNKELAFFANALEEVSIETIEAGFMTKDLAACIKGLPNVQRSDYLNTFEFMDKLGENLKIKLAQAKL
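IDH1-R132H (0.5 ug/mL dispensed) in pH 7.5 Tris buffer was preincubated 30 min with compound, then given a substrate mix of 0.016 mM NADPH and 2 mM alpha-KG for 80 min at room temperature; remaining NADPH was read by diaphorase/resazurin fluorescence.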
a7 integrin act = integrin-mediated muscular dystrophy alleviation activation | alpha7betagal myoblasts, beta-gal FDG fluorescence, 48 h | Potency, µM (top dose mostly 38.3 µM), for inactives: top-dose activation, hits mostly activators | 350,000 compounds, 0.064% hits | AID 624291;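 note: potency is the fitted concentration of half-maximal effect; 100% = response of the positive control SU9516; nearly all actives have a fitted effect of over 60% in size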
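alpha7betagal+/- myoblasts (passage 13, 250/well) treated 48 h at 37C with compounds at 1:260 dilution of DMSO stock. Lysed, then beta-galactosidase activity read as FDG fluorescence (ex 480/em 540) after 30 min, with pre-read for autofluorescence.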
D3 antag = blocks the human D3 dopamine receptor | P35462 | D3R cells, DiscoveRx beta-arrestin luminescence, antagonist mode; hits give low values | max response, negative = inhibition, % | 360,000 compounds, 2.5% hits | AID 652054; in the data active = max response below about -50%; inconclusive = no clear call, values can overlap the other calls; note: % is set by controls: 0 for no effect and ±100 for the full control effect
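Cells plated overnight at 1500 cells/well, then exposed to library compounds with dopamine controls for 90 minutes at 37 degrees C. DiscoveRx reagent added for 30–60 minutes at room temperature; luminescence read, quantitative HTS format.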
B2AR arrestin = beta2AR (human) beta-arrestin recruitment activity; AID 492947; 330,000 compounds, 0.02% hits; beta-arrestin recruitment to beta2AR, cell-based reporter; Potency, µM (titrated, usually from 46.1 µM), for the others: at the highest dose activation, usual class: activators; P07550;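 note: potency is the fitted concentration of half-maximal effect; 0% = DMSO controls and full agonism = EC100 isoproterenol or metaproterenol; nearly all actives have a fitted effect of over 65% in size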
Active calls of the source: *; u = inconclusive; x = no result given; [ ] = another dose, or the depositor's remark. Hits are enriched below; roughly 2.9% of the tested compounds scored in any of these assays. Unless noted, calls come from the whole dose curve; as a rule, active = well fitted curve in the direction sought with a large enough effect; inconclusive = small, poorly fitted or top-dose-only effect, or another doubt; inactive = no such curve, though single readings can be large; an effect the other way counts as inactive or inconclusive.

SMILES	DRD3 agonist	IDH1 R132H inh	a7 integrin act	D3 antag	B2AR arrestin
CCc1c(C)c2ccc(OCC(=O)OC(C)C)c(C)c2oc1=O	41*	3%	-52%	56	0%
CCc1ccc(-n2c(Cc3ccccc3)nnc2SCc2nc(-c3cccs3)no2)cc1	-11	4%	x	x	x
COC(=O)N/N=C/c1cccc([N+](=O)[O-])c1	-11	3%	38%	-27	0%
OC(COCc1cccs1)CN1CCCCCC1 (configuration not stated)	-4	3%	2%	-11	-1%
CSc1ccc(CN2CCc3c([nH]c4ccccc34)C2)cc1	-11	9%	-35%	u	0%
Cc1ccc(S(=O)(=O)c2nc(S(C)(=O)=O)sc2N2CCCC2)cc1	-4	-4%	-7%	5	0%
COc1ccc(S(=O)(=O)c2c(N)n(Cc3ccco3)c3nc4ccccc4nc23)cc1	-4	7%	-41%	-71*	-1%
COc1ccc(C(=O)OCCN2CCCCC2)cc1	-11	0%	-21%	-78*	0%
O=C(Nc1cc(S(=O)(=O)N2CCOCC2)ccc1O)c1ccc2c(c1)S(=O)(=O)c1ccccc1C2=O	6	-10%	-26%	-2	0%
CCCNc1ncnc2c1c(-c1ccccc1)cn2-c1ccccc1	1	u	x	x	x
CC(C)(C)OC(=O)NCCCC[C@@H](C(=O)N1CCN(C(=O)OC(C)(C)C)CC1)n1cc(CCC(=O)O)nn1	38*	-7%	-6%	12	0%
Cc1cc(C)nc(SCCCNCc2ccc(Br)cc2)n1	-1	12%	-47%	-95*	0%
Cc1cnc(C2OCCO2)c2cccc(N)c12	-11	3%	21%	u	x
Cc1cc([N+](=O)[O-])ccc1-c1ccc(/C=N/NC(=O)c2ccc(Br)o2)o1	-2	-6%	-12%	-54*	0%
COCc1c(C(=O)N2CCN(CCOc3ccccc3)CC2)oc2ccccc12	88*	-2%	-4%	-7	0%
C=C1CC(Cn2cc(Br)c(=O)[nH]c2=O)(c2ccc(-c3ccccc3)cc2)OC1=O (configuration not stated)	-4	u	-55%	-89*	x
COc1ccc(S(=O)(=O)NCCc2ccccc2)cc1OC	-3	5%	2%	9	0%
COc1ccc2c(c1)c1c(c(=O)n(-c3cccc(C)c3)c(=O)n1CC(=O)NCC1CCCO1)n2C (configuration not stated)	4	12%	x	x	x
O=S(=O)(c1ccc(F)cc1)c1snnc1-c1ccccc1	8	-7%	-68%	-18	0%
CC(C)c1ccccc1OCC(=O)N(C)CC(=O)Nc1ccc(F)cc1	-36	3%	10%	-58*	0%
Cc1ccc(S(=O)(=O)N2c3ccccc3CC2C)cc1 (configuration not stated)	-6	11%	-43%	-29	0%
CCOc1ccccc1N1CCN(C(=O)c2cc[n+]([O-])cc2)CC1	-27	6%	16%	-63*	0%
O=C(Nc1ccccc1)c1nc[nH]c1C(=O)NCc1ccccc1	5	-7%	-4%	4	0%
COc1ccc(C(CNC(=O)c2ccc(Cl)c(NC(=O)c3cccs3)c2)N2CCCC2)cc1 (configuration not stated)	-30	4%	-17%	-68*	0%
O=C(CCN1CCc2ccccc2C1)c1ccc2c(c1)OCCO2	-8	0%	-66%	-88*	0%
SMILES	DRD3 agonist	IDH1 R132H inh	a7 integrin act	D3 antag	B2AR arrestin
Cc1nc(N2CCOCC2)c2c(C(=O)N3CCN(c4cccc(C)c4C)CC3)c(C)oc2n1	-12	12%	x	x	x
COc1cccc(OC)c1OCC(O)CN1CCN(c2ccc(F)cc2)CC1 (configuration not stated)	-15	-8%	19%	-77*	-1%
O=C(NCc1cccnc1)c1ccc2sc([C@@H]3O[C@H](CO)[C@H](O)[C@H](O)[C@H]3O)nc2c1	-5	x	x	-55*	x
O=C1/C(=C/c2cccnc2)Oc2cc(OS(=O)(=O)c3ccc(F)cc3)ccc21	-2	u	7%[7.66 µM]	14	0%
COc1ccc2sc(-c3ccc(N(C)C)cc3)c(C#Cc3cncn3C)c2c1	83*	2%	-38%	234	0%
O=C(Cn1cc(COc2ccc(Br)cc2)nn1)c1ccc(O)cc1	-9	1%	38%	16	x
O=C(Nc1nc(-c2cccs2)cs1)c1cccc(S(=O)(=O)N2CCCCC2)c1	-7	11%	0%	-69*	0%
CC1(C)C(=O)N(CCN2CCC(C(=O)c3ccc(F)cc3)CC2)c2ccccc21	-82	12%	x	-84*	0%
O=C(NCCN1CCC(n2c(=O)[nH]c3ccccc32)CC1)c1cccc(F)c1	-19	x	x	-105*	x
Cc1cc(S(=O)(=O)Nc2ccc(C(=O)N3CCN(c4ccccc4O)CC3)cc2)ccc1F	32*	2%	-23%	43	0%
COc1ccc(/C=C/C(=O)c2ccc([N+](=O)[O-])o2)cc1	-28	-3%[38.3 µM]	7%	-75*	0%
OC(CNC1CCCc2ccccc21)COc1ccc2ccccc2c1 (configuration not stated)	-3	6%	-31%	-4	0%
CCSc1ccc2c(c1)N(CCCN1CCN(C)CC1)c1ccccc1S2	-84	-13%	x	-87*	0%
COc1cc(NC(=O)C(C)Oc2ccccc2)c(OC)cc1NC(=O)c1ccccc1 (configuration not stated)	36*	6%	0%	11	-1%
Cc1ncoc1C(=O)Nc1ccccc1C(N)=O	4	7%	5%	-100*	0%
CCOC(=O)C1(CCOc2ccccc2)CCN(Cc2cccc(-n3cccn3)c2)CC1	-11	6%	u	-60*	0%
CCCCNC(=S)NCCN1CCCCC1	-3	-1%	-19%	-72*	0%
CCOC(=O)c1ccc(S(=O)(=O)N2CCN(CC(=O)NC(=O)NC(C)(C)C)CC2)cc1	3	1%	11%	-71*	0%
O=C(CN1CCN(c2ccccn2)CC1)NCCc1ccccc1	5	12%	-2%	-3	0%
COc1ccc(-c2nc3ccccn3c2NC2CCCCC2)cc1SC1CCCCC1	23	-1%	-49%	33	0%
O=C(Nc1nc(-c2nc3ccccc3s2)cs1)c1ccc(S(=O)(=O)N2CCOCC2)cc1	51*	-2%	-42%	48	0%
COc1cc(OC)c2c(-c3ccccc3)cc(=O)oc2c1C(CCN1CCN(c2ccccc2)CC1)c1ccc(N(C)C)cc1 (configuration not stated)	-4	2%	-30%	-62*	0%
Cc1ccc(S(=O)(=O)N2CCN(CCNC(=O)C(=O)Nc3ccc(F)cc3)CC2)cc1	32*	6%	-22%	18	0%
COC(=O)N/N=C/c1cc([N+](=O)[O-])cc(Br)c1O	-15	2%	15%	-98*	0%
CCOc1cc(-c2nnc(SCC(=O)NCc3ccccc3)nc2-c2ccc(OC)c(OCC)c2)ccc1OC	-15	-5%	x	x	x

Assay outcomes (PubChem BioAssay)
